The record followed here is PubChem BioAssay (NCATS).

Unmarked numbers belong to inactive results. Results filed as inconclusive are left out. Calls of active or inactive are those of the source. Unless noted, calls come from the whole dose curve; as a rule, active = well fitted curve in the direction sought with a large enough effect; inconclusive = small, poorly fitted or top-dose-only effect, or another doubt; inactive = no such curve, though single readings can be large; an effect the other way counts as inactive or inconclusive.

For one assay, the system named is PA-1. The assay is described as follows: Primary qHTS to identify gynecologic anti-cancer compounds using libraries of approved drugs and bioactive compounds (AID 1345084). For activity change, negative = cytotoxicity: % is set by controls: 0 for no effect and ±100 for the full control effect. Note: nearly all actives have a fitted effect of over 55% in size. Note: potency is the fitted concentration of half-maximal effect. The settings on record: Gynecologic cancer cell panel viability, ATPlite luminescence, 48 h; series mostly up to 57.5 µM. A digest of the protocol: (§1)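 In this quantitative HTS, cell killing is estimated from loss of ATP-dependent luciferase light. Cells see five compound concentrations over a 48 h exposure.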
In general terms: Quantitative high-throughput screening tests each substance at several concentrations.

The test system of a further assay is SKOV3. Described as above. The following applies: Gynecologic cancer cell panel viability, ATPlite luminescence, 48 h; series mostly up to 57.5 µM. A digest of the protocol:
as §1
For orientation: Cellular ATP, detected with luciferase, serves as a proxy for viable cell number.

The subject of the next assay is Tov-21-G. The assay is described as above. The settings on record: Gynecologic cancer cell panel viability, ATPlite luminescence, 48 h; series mostly up to 57.5 µM. A digest of the protocol:
as §1

The next assay has as its system Tov112D. Described as above. The settings on record: Gynecologic cancer cell panel viability, ATPlite luminescence, 48 h; series mostly up to 57.5 µM. The method in brief: as §1
A short description of assay [1]: Drug repurposing screens with cells derived from glioblastoma tumor samples (AID 1345199). For activity, negative = cell killing: % is set by controls: 0 for no effect and ±100 for the full control effect. For all read-outs here: nearly all actives have a fitted effect of over 40% in size. Note: potency is the fitted concentration of half-maximal effect. The following applies: GBM patient neurospheres viability, ATP luminescence, 48 h; for Potency: tumour line A. A digest of the protocol:
(§2)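 Four patient lines of CD133+ GBM neurospheres were screened at several concentrations; hits were retested in those lines plus three slower-growing GBM lines, using 48-hour treatment and ATP-based viability.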

In a further assay the test system is astro. Described as above. The following applies: viability, ATP luminescence, 48 h; series mostly up to 45.9 µM. A digest of the protocol: as §2
Assay [2] can be described thus: qHTS assay to identify inhibitors of the type 1 interferon - major histocompatibility complex class I in skeletal muscle: Counter screen cell viability and HiBit confirmation (AID 1347412). Note: potency is the fitted concentration of half-maximal effect; nearly all actives have a fitted effect of over 60% in size. The following applies: iHSKM muscle cells + IFN-b, HiBiT or CellTiter-Glo, 24 h; HiBiT. A digest of the protocol:
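Myoblasts (C25cl48, HLA-B HiBiT) seeded in medium without dexamethasone, IFN-b 4 ng/ml added except unstimulated columns; 1 hr later compounds pinned (12-pt 1:3, top 46 uM final). Incubated 24 hrs, lysed 10 min, luminescence measured.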

Assay [3] has as its target Nuclear receptor subfamily 1 group I member 2 (Rattus norvegicus) (UniProt Q9R1A7). The assay is described as follows: qHTS assay for small molecule activators of the rat pregnane X receptor (rPXR) signaling pathway (AID 651751; call rule not given here; note: 0% is about no effect). The following applies: rPXR reporter cells, luciferase (One-Glo), 24 h.
The nature of assay [4]: qHTS assay for small molecule activators of the human pregnane X receptor (PXR) signaling pathway (AID 720659; call rule not given here; note: 0% is about no effect).
The mark [5] stands for this setting: at 46.1 µM (top of the series), tumour line C.
Setting [6] is: at 45.9 µM (top of the series), tumour line B.
[7] abbreviates: at 45.9 µM (top of the series), tumour line D.

Sequence of Nuclear receptor subfamily 1 group I member 2 (Rattus norvegicus) (Q9R1A7 whole entry, looked up): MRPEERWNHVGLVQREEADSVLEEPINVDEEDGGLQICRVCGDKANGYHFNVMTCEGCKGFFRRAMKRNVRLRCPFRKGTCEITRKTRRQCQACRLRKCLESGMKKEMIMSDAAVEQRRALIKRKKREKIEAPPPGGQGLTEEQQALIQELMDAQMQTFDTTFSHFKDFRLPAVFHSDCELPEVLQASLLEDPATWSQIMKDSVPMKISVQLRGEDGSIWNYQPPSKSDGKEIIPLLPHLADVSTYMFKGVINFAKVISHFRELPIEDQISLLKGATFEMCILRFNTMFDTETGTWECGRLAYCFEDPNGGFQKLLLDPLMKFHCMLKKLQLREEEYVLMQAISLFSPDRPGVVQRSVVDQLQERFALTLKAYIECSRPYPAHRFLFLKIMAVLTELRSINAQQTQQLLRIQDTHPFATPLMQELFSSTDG

Turning to `CCCCNc1ccc(C(=O)OCCN(C)C)cc1`, the Potency entry with PA-1, with SKOV3, in the assay on Tov-21-G, in the assay with Tov112D and in the assay on astro was “inactive” in each case. Besides, the activity, negative = cell killing in assay [1] (at 20 µM (top of the series), tumour line C) was -9.33%. In [1], the Potency was 14.1 µM (active).

As for `NC(N)=NC(=O)Cc1c(Cl)cccc1Cl`, the Potency result in the assay on PA-1, in the assay with SKOV3, with Tov-21-G, in the assay on Tov112D and with astro was “inactive” each time. Further, in assay [1] (setting [5]), the activity, negative = cell killing is -19.8%. Besides, the Potency in assay [1] was 5.62 µM (active).

On to `CN(C)CC/C=C1\c2ccccc2COc2ccccc21`, for which the Potency result in the assay with PA-1, with SKOV3, with Tov-21-G, in the assay on Tov112D and in the assay with astro was “inactive” in each case. For the same compound, the activity, negative = cell killing in assay [1] (setting [6]) was -27.9%; in assay [1] (setting [5]), -1.82%. Further, in assay [1], the Potency was 14.1 µM (active).

Regarding `CN1CCN(CC(=O)N2c3ccccc3C(=O)Nc3cccnc32)CC1`, the activity change, negative = cytotoxicity in the assay on PA-1 is 18.1% [at 6.55 µM]; with SKOV3 it was 8.94% [at 6.55 µM]; in the assay on Tov-21-G, 7.44% [at 6.55 µM]; in the assay with Tov112D, -0.53% [at 6.55 µM]. Besides, the activity, negative = cell killing in assay [1] (setting [6]) was -1.68%; in [1] (setting [7]), -4.29%; in [1] (setting [5]), 9.11%. For the same compound, in the assay on astro, the Potency result is “inactive”.

In the case of `c1cnc(N2CCN(Cc3ccc4c(c3)OCO4)CC2)nc1`, the Potency entry with PA-1, in the assay on SKOV3, in the assay on Tov-21-G, in the assay on Tov112D and in the assay with astro was “inactive” each time. Moreover, the activity, negative = cell killing in assay [1] (setting [6]) is -3.93%; in assay [1] (setting [7]), -6.17%; in assay [1] (setting [5]), -21.6%.

As to `CC(=O)[C@]1(O)Cc2c(O)c3c(c(O)c2[C@@H](O[C@H]2C[C@H](N)[C@H](O)[C@H](C)O2)C1)C(=O)c1ccccc1C3=O`, the Potency with PA-1 was 0.282 µM (active); in the assay with SKOV3, 1.78 µM (active); with Tov-21-G, 0.794 µM (active); with Tov112D, 0.562 µM (active); in the assay on astro, 0.398 µM (active); in [2], 0.883 µM (active).

As for `NC1=NCC2c3ccccc3Cc3ccccc3N12` (stereo unspecified), the Potency entry in the assay with PA-1, in the assay on SKOV3, in the assay on Tov-21-G and with astro was “inactive” in each case. The activity, negative = cell killing in [1] (setting [6]) is -23.2%. Further, the Potency in assay [1] was 12.6 µM (active).

`COC(=O)[C@H]1[C@H]2C[C@@H]3c4[nH]c5cc(OC)ccc5c4CCN3C[C@H]2C[C@@H](OC(=O)c2cc(OC)c(OC)c(OC)c2)[C@@H]1OC`: the Potency result in the assay on PA-1, with SKOV3, in the assay with Tov-21-G, in the assay on Tov112D and in the assay on astro was “inactive” each time. Moreover, the activity, negative = cell killing in assay [1] (setting [6]) was -27.8%. Also, the Potency in assay [1] was 5.01 µM (active).

As for `CCCN(CCC)CCc1cccc2c1CC(=O)N2`, the Potency entry in the assay with PA-1, in the assay on SKOV3, in the assay on Tov-21-G, in the assay on Tov112D and in the assay with astro was “inactive” each time. Further, the results for the activity, negative = cell killing in assay [1] (setting [6]), in [1] (setting [7]) and in assay [1] (setting [5]) were -4.59%, 4.33% and 2.12%, respectively.

Take `COc1ccc(CN(CCN(C)C)c2ccccn2)cc1`: the Potency entry in the assay on PA-1, in the assay with SKOV3, with Tov-21-G, with Tov112D and in the assay on astro was “inactive” each time. In addition, the values for the activity, negative = cell killing in [1] (setting [6]) and in assay [1] (setting [5]) were -3.6% and -2.37%, respectively. Moreover, in assay [1], the Potency was 35.5 µM (active). In addition, the max response in assay [3] is 7.02%.

Consider `COCCCC/C(=N\OCCN)c1ccc(C(F)(F)F)cc1`, for which the Potency result with PA-1, in the assay on Tov-21-G and with Tov112D was “inactive” throughout.

Turning to `CCOC(=O)C1=C(C)NC(C)=C(C(=O)OC)C1c1cccc(Cl)c1Cl` (stereo unspecified), the Potency entry in the assay on PA-1, in the assay on SKOV3, in the assay on Tov-21-G, with Tov112D and with astro was “inactive” each time. Besides, the activity, negative = cell killing in assay [1] (setting [6]) is -16.5%. In addition, the Potency in assay [1] was 12.6 µM (active).

On to `CC(C)NCC(O)c1cc(O)cc(O)c1` (stereo unspecified), for which the Potency entry in the assay with PA-1, with SKOV3, with Tov-21-G, with Tov112D and in the assay on astro was “inactive” throughout. The figures for the activity, negative = cell killing in [1] (setting [6]), in assay [1] (setting [7]) and in assay [1] (setting [5]) were -18.9%, 17.6% and -22.7%, respectively.

On to `CN(C)CCN(Cc1cccs1)c1ccccn1`, for which the Potency entry with PA-1, in the assay with SKOV3, with Tov-21-G, with Tov112D and in the assay on astro was “inactive” in each case. The activity, negative = cell killing in assay [1] (setting [6]) was -18%. In addition, in assay [1], the Potency is 8.91 µM (active).

For `CC(N=C(NC#N)Nc1ccncc1)C(C)(C)C` (stereo unspecified), the Potency result in the assay on PA-1, in the assay with SKOV3, in the assay on Tov-21-G, in the assay with Tov112D and in the assay with astro was “inactive” throughout. The activity, negative = cell killing is -17.7% in assay [1] (setting [6]), -6.7% in assay [1] (setting [7]) and -1.36% in assay [1] (setting [5]).

Consider `C[C@]12CCC(=O)C=C1CC[C@@H]1[C@@H]2CC[C@@]2(C)[C@H]1CC[C@]2(O)C(=O)CO`, for which the Potency result in the assay with PA-1, with SKOV3, in the assay on Tov-21-G, in the assay on Tov112D and in the assay on astro was “inactive” each time. The activity, negative = cell killing in assay [1] (setting [6]) was -14.7%; in [1] (setting [7]), 0.984%; in assay [1] (setting [5]), -72.8%.

With `OC(CCN1CCCCC1)(c1ccccc1)C1CCCCC1` (stereo unspecified), the Potency entry with PA-1, in the assay on SKOV3, in the assay with Tov-21-G, with Tov112D and in the assay on astro was “inactive” each time. Further, the activity, negative = cell killing in [1] (setting [6]) was -11.3%; in assay [1] (setting [5]), -28%.

For `CN(C)CC[C@@H](c1ccc(Br)cc1)c1ccccn1`, the Potency entry in the assay with PA-1, in the assay with SKOV3, with Tov-21-G, in the assay with Tov112D and in the assay with astro was “inactive” in each case. The activity, negative = cell killing in [1] (setting [6]) was -11%; in assay [1] (setting [5]), 2.86%. In addition, in assay [1], the Potency was 11.2 µM (active).

For the compound `O=C(O)CCCCCCCC(=O)O`, the Potency result in the assay with PA-1, with SKOV3, in the assay on Tov-21-G, with Tov112D and with astro was “inactive” in each case. In addition, the activity, negative = cell killing in assay [1] (setting [6]) is -8.57%; in assay [1] (setting [7]), -5.03%; in [1] (setting [5]) it was -6.63%. The max response in assay [3] is -2.29%. Also, the call in assay [4] was inactive.

Consider `C=CCc1ccccc1OCC(O)CNC(C)C` (stereo unspecified), for which the Potency entry in the assay on PA-1, in the assay on SKOV3, in the assay on Tov-21-G, in the assay on Tov112D and with astro was “inactive” throughout. The figures for the activity, negative = cell killing in assay [1] (setting [6]), in assay [1] (setting [7]) and in [1] (setting [5]) were -18%, -4.74% and -6.66%, respectively.

As for `CCn1ccnc1CC1COc2ccccc2O1` (stereo unspecified), the Potency result in the assay on PA-1, in the assay with SKOV3, in the assay on Tov-21-G, in the assay with Tov112D and in the assay with astro was “inactive” in each case. The activity, negative = cell killing in [1] (setting [6]) was -17.6%; in assay [1] (setting [7]), -4.46%; in [1] (setting [5]), -8.32%.
